Active and inactive are the calls of the source.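 Rule for the calls: active = inhibition at or above 50% relative to wild type and mutant plate controls; inactive = inhibition below 50%.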 Peptide text beside a SMILES is read from it. * marks the point of attachment. Cbz = O=C(OCc1ccccc1)*
assay: loss of swimming-algae plug formation – whole organism, Chlamydomonas reinhardtii, WT vs cilia-less mutant, absorbance, 96-well, primary screen (AID 463189); conditions: Chlamydomonas reinhardtii gravitaxis, OD600 absorbance, 2 days; at 10 µM; hits give high values;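 note: 0% = wild type cc124 cells in DMSO and 100% = ciliumless bld1 mutant cells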

| SMILES | inhibition |
| --- | --- |
| CC1(C)C(=O)N(CCN2CCC(C(=O)c3ccc(F)cc3)CC2)c2ccccc21 | 5.57% (inactive) |
| C#CCn1c(=O)c2c(ncn2C)n(C)c1=O | 3.25% (inactive) |
| CCCCCCCCCC[Si](C)(C)CCC(=O)NC(Cc1ccc(C)cc1)c1ccccc1 (stereo not given) | 1.73% (inactive) |
| Oc1ccc(C2CNCc3sccc32)cc1O (stereo not given) | 10.1% (inactive) |
| CC12C(=O)OC(=O)C1(C)C1CCC2O1 (stereo not given) | -3.97% (inactive) |
| COc1ccccc1N1CCN(CCCNc2c(C)c(=O)n(C)c(=O)n2C)CC1 | 5.61% (inactive) |
| C#CCN1C(C)=C(C(=O)OC)C(c2cccc([N+](=O)[O-])c2)C(C(=O)OCC)=C1C (stereo not given) | 4.14% (inactive) |
| O=c1oc(Cl)c(Cl)c2ccccc12 | 3.88% (inactive) |
| CCCN(CCc1ccccc1)C1CCc2c(O)cccc2C1 (stereo not given) | 5.13% (inactive) |
| CN/C(=C\[N+](=O)[O-])NCCSCc1ccc(CN(C)C)o1 | 1.86% (inactive) |
| COc1cc2ncnc(Nc3cccc(Cl)c3)c2cc1OC | -7.15% (inactive) |
| COc1cc(NS(C)(=O)=O)ccc1Nc1c2ccccc2nc2ccccc12 | -1.97% (inactive) |
| CC(C)NCC(O)c1cc(O)cc(O)c1 (stereo not given) | 11.3% (inactive) |
| N=C(N)SCCc1cccc(CCSC(=N)N)c1 | 2.04% (inactive) |
| O=c1onc2cnc3ccccc3n12 | 3.46% (inactive) |
| Nc1ccc2c3c(cccc13)C(=O)NC2=O | 32.5% (inactive) |
| Clc1ccc(N2CCN(Cc3c[nH]c4ncccc34)CC2)cc1 | 5.9% (inactive) |
| O=C(O)C1CCNCC1 | 4.95% (inactive) |
| O=C1O/C(=C/Br)CCC1c1cccc2ccccc12 (stereo not given) | -0.58% (inactive) |
| CC(=O)/C(C)=N/O | 1.74% (inactive) |

| SMILES | inhibition |
| --- | --- |
| Nc1ccc(S(=O)(=O)Nc2ccnn2-c2ccccc2)cc1 | -0.772% (inactive) |
| COc1ccc2c(c1)c(CC(=O)O)c(C)n2Cc1ccc(Cl)cc1 | -1.76% (inactive) |
| Cc1nc(N=Nc2cc(S(=O)(=O)O)c3cc([N+](=O)[O-])cc(S(=O)(=O)O)c3c2)c(COP(=O)(O)O)c(C=O)c1O | 0.765% (inactive) |
| Cc1ccccc1/C=C/C1=NCCN1 | 3.42% (inactive) |
| CCN1/C(=C/C(C)=O)Sc2ccc(OC)cc21 | 9.38% (inactive) |
| O=C(O)CCc1nc(-c2ccccc2)c(-c2ccccc2)o1 | 7.1% (inactive) |
| O=C(O)/C=C/C(O)c1ccc(Cl)cc1 (stereo not given) | -3.97% (inactive) |
| CCCn1c(=O)c2[nH]c(-c3ccc(OCC(=O)NCCN)cc3)nc2n(CCC)c1=O | 3.94% (inactive) |
| CCCC(CCC)C(=O)O | 2.56% (inactive) |
| C=CCN1CCc2c(cc(O)c(O)c2Cl)C(c2ccccc2)C1 (stereo not given) | -7.02% (inactive) |
| OC[C@H]1O[C@@H](n2cnc3c(Nc4ccccc4)ncnc32)C(O)[C@H]1O (stereo not given in full) | -0.892% (inactive) |
| CC(C)[C@H](NC(=O)OCc1ccccc1)C(=O)N[C@H](C=O)Cc1ccccc1 (Cbz-Val-Phe-aldehyde) | 6.09% (inactive) |
| Cc1ccc(=O)n(-c2ccccc2)c1 | 4.35% (inactive) |
| Nc1nc(OCc2ccccc2)c2[nH]cnc2n1 | 0.83% (inactive) |
| CC(=O)O[C@]1(C(C)=O)CC[C@H]2[C@@H]3C=C(Cl)C4=CC(=O)[C@@H]5C[C@@H]5[C@]4(C)[C@H]3CC[C@@]21C | 6.43% (inactive) |
| O=c1c(O)c(-c2cc(O)c(O)c(O)c2)oc2cc(O)cc(O)c12 | 9.46% (inactive) |
| N=c1ccn2c(n1)OC1[C@@H](O)[C@@H](CO)O[C@H]12 (stereo not given in full) | -5.06% (inactive) |
| FC(F)(F)c1ccccc1-n1ccnc1 | 2.41% (inactive) |
| CNC1(C)C2CCC(C2)C1(C)C (stereo not given) | 2.45% (inactive) |
| NCCCS(=O)(=O)O | -4.87% (inactive) |
